Laboratory results: PubChem BioAssay (NCI)
Compounds without any hit were thinned out: in the full panel of roughly 83,000, 20% have a hit.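 Negative percent growth values reflect cell death: -40 means 40% of the cells present at the start died, and -100 means all died.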 The source made the active and inactive calls. The calls were made as follows: active = growth percent below 10; inactive = the rest.

Key:
Assay in all cases: NCI-60 one-dose screen, 48 h (100 = growth as untreated, 0 = no growth, -100 = all killed)
NCI-H23 lung = settings: 10 µM unless noted
NCI-H226 lung = settings: 10 µM unless noted
NCI-H322M lung = settings: 10 µM unless noted
HOP-62 NSCLC = settings: 10 µM unless noted
NCI-H460 lung = settings: 10 µM unless noted
HOP-92 NSCLC = settings: 10 µM unless noted
NCI-H522 lung = settings: 10 µM unless noted
A549/ATCC NSCLC = settings: 10 µM unless noted
786-0 renal = settings: 10 µM unless noted
COLO 205 colon = settings: 10 µM unless noted
DU-145 prostate = settings: 10 µM unless noted
K-562 leukemia = settings: 10 µM unless noted
MALME-3M melanoma = settings: 10 µM unless noted
MDA-MB-231 breast = settings: 10 µM unless noted
SF-268 CNS = settings: 10 µM unless noted
SF-295 CNS = settings: 10 µM unless noted
SF-539 CNS = settings: 10 µM unless noted
UACC-257 melanoma = settings: 10 µM
M14 melanoma = settings: 10 µM unless noted
RXF 393 renal = settings: 10 µM unless noted

Measured: growth

Nc1nc(N)c2c(n1)NC(c1ccccc1)CC(c1ccc(Nc3nc(NCCO)nc(Nc4ccc(Cl)cc4)n3)cc1)=N2 (stereo not drawn)
inactive: NCI-H23 lung 41.2% | NCI-H226 lung 91.9% | NCI-H322M lung 63.2% | NCI-H522 lung 41% | A549/ATCC NSCLC 75.7% | COLO 205 colon 80.8% | DU-145 prostate 41.6% | MDA-MB-231 breast 73.3% | SF-268 CNS 76.5% | SF-295 CNS 46.9% | SF-539 CNS 71.1% | UACC-257 melanoma 113% | M14 melanoma 81%
active: HOP-62 NSCLC -69.6% | NCI-H460 lung -80.3% | HOP-92 NSCLC -79.1% | 786-0 renal -86% | K-562 leukemia -40.7% | MALME-3M melanoma -89.6%

COc1ccc(-c2cc(-c3cccc4ccccc34)n3c(n2)nc2ccccc23)cc1OC
inactive: NCI-H23 lung 44.7% | NCI-H226 lung 19.8% | NCI-H322M lung 75.8% | HOP-92 NSCLC 11.5% | NCI-H522 lung 48.1% | A549/ATCC NSCLC 24.2% | 786-0 renal 10.5% | COLO 205 colon 65.4% | DU-145 prostate 15.7% | K-562 leukemia 32.8% | MALME-3M melanoma 16.9% | MDA-MB-231 breast 66.7% | SF-268 CNS 35.3% | SF-539 CNS 31.1% | UACC-257 melanoma 60.8% | M14 melanoma 36%
active: HOP-62 NSCLC -0.816% | NCI-H460 lung 3.44% | SF-295 CNS 2.25%

CC[C@@](C)(NC(=O)C(C)(C)NC(=O)[C@@H](NC(=O)[C@@H]1CCCN1C(=O)C(C)(C)NC(=O)[C@H](CC(C)C)NC(=O)CNC(=O)C(C)(C)NC(=O)[C@@H](NC(=O)C(C)(C)NC(=O)[C@H](CCC(N)=O)NC(=O)[C@H](C)NC(=O)C(C)(C)NC(=O)[C@H](C)NC(=O)C(C)(C)NC(=O)[C@H](C)NC(=O)C(C)(C)NC(C)=O)C(C)C)C(C)C)C(=O)N[C@@H](CCC(N)=O)C(=O)N[C@@H](CCC(N)=O)C(=O)N[C@H](CO)CC1CCCCC1
inactive: NCI-H23 lung 16.2% [5 µM] | NCI-H226 lung 47.8% [5 µM] | NCI-H322M lung 48.8% [5 µM] | HOP-62 NSCLC 47.2% [5 µM] | NCI-H460 lung 35.1% [5 µM] | A549/ATCC NSCLC 47.8% [5 µM] | DU-145 prostate 35.1% [5 µM] | K-562 leukemia 32.1% [5 µM] | MDA-MB-231 breast 32.7% [5 µM] | RXF 393 renal 23.7% [5 µM] | SF-268 CNS 32.6% [5 µM] | SF-295 CNS 81.8% [5 µM] | SF-539 CNS 18.8% [5 µM] | M14 melanoma 58.4% [5 µM]
active: HOP-92 NSCLC -17.2% [5 µM] | NCI-H522 lung 1.56% [5 µM] | 786-0 renal -14.2% [5 µM] | COLO 205 colon -7.42% [5 µM] | MALME-3M melanoma -18.4% [5 µM]

C=CCn1c(SCC(=O)Nc2cccc(C(=O)/C=C/c3cc(OC)c(OC)c(OC)c3)c2)nc2ccccc2c1=O
inactive: NCI-H23 lung 24.4% | NCI-H226 lung 75.8% | NCI-H322M lung 67.1% | HOP-62 NSCLC 45.8% | NCI-H460 lung 16.8% | HOP-92 NSCLC 48.4% | NCI-H522 lung 39.2% | A549/ATCC NSCLC 80.2% | 786-0 renal 43.7% | COLO 205 colon 108% | DU-145 prostate 13.7% | MALME-3M melanoma 71% | MDA-MB-231 breast 29.5% | RXF 393 renal 17.1% | SF-268 CNS 70.3% | SF-295 CNS 83.5% | SF-539 CNS 21.1% | UACC-257 melanoma 80.9% | M14 melanoma 63%

CCOC(=O)c1c(Nc2ccccc2)nn2c(-c3ccc(OC)c(OC)c3)ccnc12
active: HOP-92 NSCLC 5.27%
inactive: NCI-H23 lung 70.8% | NCI-H226 lung 54.9% | NCI-H322M lung 92.5% | HOP-62 NSCLC 72.7% | NCI-H460 lung 47.9% | NCI-H522 lung 69.3% | A549/ATCC NSCLC 52.6% | 786-0 renal 37.6% | COLO 205 colon 55.7% | DU-145 prostate 74.2% | K-562 leukemia 19.8% | MALME-3M melanoma 76.2% | MDA-MB-231 breast 34.9% | SF-268 CNS 68.1% | SF-295 CNS 49% | SF-539 CNS 60.2% | UACC-257 melanoma 95.2% | M14 melanoma 53.6%

Cc1ccc(-c2cc(-c3cccc4ccccc34)n3c(n2)nc2ccccc23)cc1
inactive: NCI-H23 lung 82% | NCI-H226 lung 57.9% | NCI-H322M lung 90.6% | HOP-62 NSCLC 67.5% | NCI-H460 lung 21.9% | HOP-92 NSCLC 71.6% | NCI-H522 lung 76.9% | A549/ATCC NSCLC 39.6% | 786-0 renal 47.6% | COLO 205 colon 59.7% | DU-145 prostate 69.4% | K-562 leukemia 51.1% | MALME-3M melanoma 32.2% | MDA-MB-231 breast 73.1% | SF-268 CNS 66.4% | SF-295 CNS 40.9% | SF-539 CNS 49.4% | UACC-257 melanoma 75.1% | M14 melanoma 61.5%

O=C1c2c(c3c4cc(O)ccc4oc3c3[nH]c4ccccc4c23)C(=O)N1O
active: NCI-H23 lung 2.57% | NCI-H322M lung 2.25% | HOP-62 NSCLC -25.6% | NCI-H460 lung -6.86% | HOP-92 NSCLC -8.01% | NCI-H522 lung -5.7% | 786-0 renal 2.62% | MALME-3M melanoma 9.51% | SF-539 CNS -15% | M14 melanoma -4.66%
inactive: NCI-H226 lung 63.6% | A549/ATCC NSCLC 43.5% | COLO 205 colon 61.5% | DU-145 prostate 11.3% | K-562 leukemia 14.4% | MDA-MB-231 breast 26% | SF-268 CNS 17.4% | SF-295 CNS 10.2% | UACC-257 melanoma 22.1%
